High-throughput results deposited in PubChem by several laboratories.
An excerpt weighted towards active compounds, which were near 3.4% of everything screened.
NTR1 agonist – NTR1 (human) agonism | P30989 | NTR1-U2OS beta-arrestin-GFP spot imaging, agonist mode | activation, % at 20 µM | 0.17% of 330,000 active | AID 493036;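 active = activation at or above 40% of the spot to cytoplasm intensity ratio, with at least 20 cells analyzed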
MEKK2wt PB1 HTS – raises or lowers MEK5 binding to wildtype human MEKK2 PB1 domain; Q9Y2U5; bead flow cytometry, Alexa488-MEK5 binding to MEKK2 WT; actives lie on both sides; binding response (% of control), % at 10 µM; 1.1% of 290,000 active; in the data active = binding response below about 67% or above about 130%
MEKK3 PB1 HTS – raises or lowers MEK5 binding to the human MEKK3 PB1 domain. bead-based flow cytometry, Alexa488-MEK5 binding to MEKK3; actives lie on both sides; 0 = blocked by unlabeled MEK5, 100 = vehicle. binding response (% of control), % at 10 µM. 1.4% of 290,000 active;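 active = binding response more than 3 SD above or below the average of its plate-row segment, actives on both sides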;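 note: Alexa488 bead fluorescence after subtracting the streptavidin-only scavenger bead signal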
Target sequence (Q99759 whole entry, looked up, the tested form may be a part): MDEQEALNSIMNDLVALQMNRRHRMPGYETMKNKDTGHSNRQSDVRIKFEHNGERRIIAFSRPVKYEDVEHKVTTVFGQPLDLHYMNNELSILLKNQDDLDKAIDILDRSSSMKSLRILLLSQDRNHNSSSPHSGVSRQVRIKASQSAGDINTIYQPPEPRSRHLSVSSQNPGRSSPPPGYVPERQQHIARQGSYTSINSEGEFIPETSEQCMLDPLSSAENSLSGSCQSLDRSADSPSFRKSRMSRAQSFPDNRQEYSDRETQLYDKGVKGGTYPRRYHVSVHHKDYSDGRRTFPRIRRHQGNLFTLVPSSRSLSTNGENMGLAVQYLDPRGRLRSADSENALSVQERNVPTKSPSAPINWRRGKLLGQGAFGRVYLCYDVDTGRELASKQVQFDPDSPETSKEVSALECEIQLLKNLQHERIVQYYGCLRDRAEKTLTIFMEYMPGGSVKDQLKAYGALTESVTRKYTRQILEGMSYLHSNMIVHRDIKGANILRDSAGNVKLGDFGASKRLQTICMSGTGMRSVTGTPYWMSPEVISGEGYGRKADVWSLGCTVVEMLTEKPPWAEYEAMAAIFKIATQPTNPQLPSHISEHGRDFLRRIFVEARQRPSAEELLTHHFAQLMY
TMEM16A inh – blocks the mouse calcium-activated chloride channel TMEM16A; Q8BHY3; 1.2% of 310,000 active; normalized B-score (activity score, 25-100; higher = stronger inhibition) at 10 µM; HEK293 TMEM16A/YFP iodide influx fluorescence, ionomycin; AID 588511;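 active = ratio plate-corrected score three or more library SD toward inhibition, starting fluorescence score within five deviations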;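 note: score derived from kinetic fluorescence span divided by baseline fluorescence per well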
ANO1 activ – mouse TMEM16A channel activation, primary screen. HEK293 TMEM16A/YFP-H148Q/I152L, iodide quench fluorescence; stronger effect = lower value. 0.3% of 340,000 active. Q8BHY3. B-score at 10 µM. AID 623877;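 active = fluorescence-ratio B-score plate-corrected deviation score at least 3 library SD below zero, with starting fluorescence score within 5 deviations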;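 note: channel opened by trigger with iodide after compound preincubation; score built on the fluorescence ratio of max minus min over baseline; more negative score means more quench and so TMEM16A activation or potentiation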
MEKK2mut PB1 HTS – signal of MEK5 binding to mutant human MEKK2 PB1 domain | bead flow cytometry, Alexa488-MEK5 binding to MEKK2 mutant | percent response, % at 10 µM | 0.35% of 290,000 active; in the data active = percent response above about 24%, passing the limit was not always enough
MEKK2wt confirm – raises or lowers MEK5 binding to wildtype human MEKK2, retest | shares compounds with MEKK3 PB1 HTS | bead flow cytometry, Alexa488-MEK5 binding to MEKK2 WT; actives lie on both sides | binding response (% of control), % at 10 µM | 2.4% of 5,900 active; in the data active = binding response below about 16% or above about 210%; inactive = in between
MEKK2mut-MEK5 – signal of MEK5 binding to mutant human MEKK2, retest; shares compounds with MEKK3 PB1 HTS; bead flow cytometry, Alexa488-MEK5 binding to MEKK2 mutant; percent response, % at 10 µM; 2% of 5,900 active; in the data active = percent response mostly above about 71%, no sharp cut-off; inactive = mostly below about 38%;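 note: higher means compound restores mutant binding toward wildtype level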
MEKK3 confirm – confirmation of inhibitors of MEK5 binding to human MEKK3. shares compounds with MEKK3 PB1 HTS. bead flow cytometry, Alexa488-MEK5 binding to MEKK3; stronger effect = lower value. binding response (% of control), % at 10 µM. 1.8% of 5,900 active. AID 1894;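 active = binding response below 72% of control, or above a set upper limit, though filed actives all read lower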
Numbers stand for hits; i = inactive; nt = no result shown; [ ] = remark or other dose.

SMILES | NTR1 agonist | MEKK2wt PB1 HTS | MEKK3 PB1 HTS | TMEM16A inh | ANO1 activ | MEKK2mut PB1 HTS | MEKK2wt confirm | MEKK2mut-MEK5 | MEKK3 confirm
COc1ccc(CN(C(=O)CN2C(=O)c3ccccc3S2(=O)=O)C(C(=O)NCC2CCCO2)c2ccncc2)cc1 (stereo unspecified) | i | i | i | i | i | i | nt | nt | nt
OC(COCC1COc2ccccc2O1)CN1CCc2ccccc2C1 (stereo unspecified) | i | i | i | i | i | i | nt | nt | nt
O=C(Cc1cccc2ccccc12)N/N=C/c1ccc(F)cc1 | i | i | 122.0 | i | i | i | i | i | i
CN(CC(=O)NCCCN1CCOCC1)S(=O)(=O)c1ccc(Cl)cc1 | i | nt | nt | nt | i | nt | nt | nt | nt
CCN1CCN(/C=N/c2nc(C)cs2)CC1 | i | -2.0[inhibitor] | 2.0[inhibitor] | i | i | i | i | i | i
O=C(NCc1cccnc1)C(=O)NCC1OCCCN1S(=O)(=O)c1ccccc1 (stereo unspecified) | i | i | i | i | i | i | nt | nt | nt
CC1CCCN(CCOc2ccc3ccccc3c2Br)C1 (stereo unspecified) | i | 157 | i | i | i | i | i | i | i
CCOC(=O)C(C(=O)OCC)c1cc(Br)c2noc3c2c1C(=O)c1ccccc1-3 | i | 39.0[inhibitor] | 64.0[inhibitor] | i | i | i | i | i | 68.0
O=C(C[n+]1cccc(CNC(=O)c2ccc(OC(F)F)cc2)c1)Nc1cc(C(F)(F)F)ccc1Cl | i | 144 | i | i | i | i | i | i | i
CC(C)c1ccc(N(C(=O)CNC(=O)c2ccco2)C(C(=O)NC2CCCC2)c2cccnc2)cc1 (stereo unspecified) | i | i | i | i | i | i | nt | nt | nt
CCN(CC)S(=O)(=O)c1ccc(NS(=O)(=O)c2ccc(O)c([N+](=O)[O-])c2)cc1 | i | i | 144 | i | i | i | i | i | i
Cc1oc(-c2ccc(Cl)cc2)nc1CN1CCC(C(=O)NCCCN2CCOCC2)CC1 | i | i | i | i | i | i | nt | nt | nt
Oc1[nH]c2ccccc2c1N=NC(=S)NCCc1ccccc1 | nt | i | 130.0 | i | i | i | i | i | i
C/C(=N\Nc1cc(N2CCCCC2)nc(C)n1)c1ccc(Br)cc1 | i | 183 | i | i | i | 45 | i | i | i
COc1ccc(CCNC(=O)NCCc2c[nH]c3ccccc23)cc1OC | i | i | i | i | i | i | nt | nt | nt
COc1cc(N2CCCC2)c(OC)cc1/C=C(/C#N)c1ccc(F)cc1 | i | 53[inhibitor] | i | i | i | i | i | i | i
COc1ccc(C(CCN2CCCC(C)C2)c2c(OC)cc(OC)c3c(C)cc(=O)oc23)cc1 (stereo unspecified) | i | 138 | i | i | i | i | i | i | i
Cn1c(=O)c2c(nc(NN=C3CCCCC3)n2C)n(C)c1=O | i | i | i | i | i | i | nt | nt | nt
COc1cccc(CNc2ccccn2)c1O | i | i | i | i | i | i | nt | nt | nt
CCN(CCNC(=O)C1CCN(Cc2nc(-c3cccc(Cl)c3)oc2C)CC1)c1ccccc1 | i | 188 | i | i | i | i | i | i | i
COc1ccccc1NC(=O)c1ccc(NC(=O)COC(=O)C2CCCCC2)cc1 | i | i | 137 | i | i | i | i | i | i
CCCN(CC(=O)Nc1cc(Cl)cc(Cl)c1)CC(=O)Nc1ccc(F)c(F)c1F | i | 165.0 | i | i | i | i | i | i | i
COc1ccccc1N1CCN(C(=O)CSc2ncnc3scc(-c4ccccc4)c23)CC1 | i | i | 148.0 | i | i | i | i | i | i
CCOCc1nnc(NC(=O)c2c(OC)cccc2OC)s1 | i | 137 | i | i | i | i | i | i | i
CC(C)(C)c1cc(C(=O)NC2CC2)n(Cc2ccc(F)cc2)n1 | i | i | 131.0 | i | i | i | i | i | i
SMILES | NTR1 agonist | MEKK2wt PB1 HTS | MEKK3 PB1 HTS | TMEM16A inh | ANO1 activ | MEKK2mut PB1 HTS | MEKK2wt confirm | MEKK2mut-MEK5 | MEKK3 confirm
Cc1cc(C)c(O)c(CN(C)Cc2cc(Cl)cc(Cl)c2O)c1 | nt | nt | nt | nt | i | nt | nt | nt | nt
CCC(C)(C)c1ccc(OCCCC[n+]2cccc(C)c2)c(C(C)(C)CC)c1 | nt | 191 | i | nt | i | i | i | 81 | i
CCN(CC)S(=O)(=O)c1cccc(-c2nnc(SCC(=O)c3cc(C)n(C)c3C)o2)c1 | i | i | i | i | i | i | nt | nt | nt
Cc1cc(C)c2nc3sc(C(=O)N4CCOCC4)c(N)c3cc2c1 | i | 17[inhibitor] | 29[inhibitor] | i | i | i | i | i | i
Cn1c(NCC(O)c2ccccc2)nc2c1c(=O)n(Cc1ccc(Cl)cc1)c(=O)n2C (stereo unspecified) | i | i | 78[inhibitor] | i | i | i | i | i | i
O=C(CSc1nnc(-c2ccco2)o1)N1c2ccccc2CCc2ccccc21 | i | i | 80[inhibitor] | i | i | i | i | i | i
CC(=O)Nc1ccc(-c2nc3c(C)cccc3[nH]2)cc1 | i | 3.0[inhibitor] | 3.0[inhibitor] | i | i | i | i | i | i
CNC(=O)N(O)C1N(NC(=O)Nc2cccc3ccccc23)C(=S)SC1(C)C (stereo unspecified) | i | i | 132 | i | i | i | i | i | i
CC(C)c1ccc(OCCCCCN2CCOCC2)cc1 | i | i | i | i | i | i | nt | nt | nt
NC(N)=N/N=C/c1ccc(Cl)c(Cl)c1 | i | i | i | i | i | i | nt | nt | nt
N#Cc1c(Nc2ccccc2)c(/C=N/N=C/c2ccccc2)c[nH]c1=O | i | i | 138 | i | i | i | i | i | i
CC1(C)CC(=O)C2=C(C1)N1C(=C(C#N)C2c2ccccc2Cl)N=C(N)c2ccccc21 (stereo unspecified) | i | i | i | i | i | i | nt | nt | nt
COc1cccc(CNc2cc(C)ccn2)c1O | i | i | i | i | i | 27 | i | i | i
Nc1ccnc(=O)[nH]1 | i | nt | nt | i | i | nt | nt | nt | nt
CCOc1ccc(CN(C)CC(=O)NNC(=O)c2ccc(Cl)cc2)cc1OC | i | i | 128 | i | i | i | i | i | i
O=C(Nc1nc(-c2cccs2)cs1)c1ccc(Cl)cc1 | i | i | i | i | i | i | nt | nt | nt
O=C(N=C1SC2CS(=O)(=O)CC2N1c1ccc(Br)cc1)C1CCCO1 (stereo unspecified) | i | i | i | i | i | i | nt | nt | nt
Cc1ccccc1N(C(=O)CNC(=O)c1ccco1)C(C(=O)NC1CCCCC1)c1cccnc1 (stereo unspecified) | i | i | i | i | i | i | nt | nt | nt
Cc1cc(=O)oc2cc(NC(=O)CN3C(=O)NC(C)(c4ccccc4)C3=O)ccc12 (stereo unspecified) | i | nt | nt | i | i | nt | nt | nt | nt
COc1ccccc1-c1noc(CCCC(=O)Nc2ccc(C(N)=O)cc2)n1 | i | i | i | i | i | i | nt | nt | nt
C=CCOc1ccc(C2N3CC4(CC)CN2CC(CC)(C3)C4=O)cc1 (stereo unspecified) | i | i | 82.0[inhibitor] | i | i | i | i | i | i
